Assay outcomes (PubChem)
Most compounds without a hit are left out; they make up all but 6.7% or so of the library.
KB-V1 cytotox = qHTS assay for MDR1-selective chemotherapeutics: Primary screen using the drug-selected MDR subline cells KB-V1; AID 1347076, 2019; KB-V1 MDR cells viability, CellTiter-Glo, 72 h; Potency, µM (titrated, usually from 46.1 µM), hits mostly cytotoxic; 400,000 tested, 3.4% active; also: % is scaled to controls: 0 for no effect and ±100 for the full control effect; nearly all actives have a fitted effect of over 60% in size
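KB-V1, DMEM (no phenol red) + 10% FBS; cpd pin-transferred, titration series; 72 h, 37 degrees C; CellTiter-Glo, luminescence. Data normalized, curve-fit.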
PINK1 expr mod = A Quantitative High throughput Screen to Identify Chemical Modulators of PINK1 Expression. Potency, µM (titrated, usually from 76.6 µM), without a hit: at the top dose activation (PINK1 increase), usual class: activators. 410,000 tested, 0.2% active. AID 624263, 2012. PINK1 immunofluorescence, high-content cytometry, 24 h; active = well fitted activation curve with a large enough effect; inconclusive = small, poorly fitted or top-dose-only effect; cell line not stated here; also: % of control where 0% means no effect; nearly all actives have a fitted effect of over 65% in size
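Stable cell line treated 24 h with compounds at 5 concentrations (CCCP controls), then fixed and immunostained for PINK1 plus nuclear and cell stains; PINK1 immunofluorescence quantified by laser-scanning microplate cytometry.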
MCF10A rereplic = A quantitative high throughput screen for small molecules that induce DNA re-replication in MCF 10a normal breast cells; 350,000 tested, 2.9% active; MCF 10A DNA re-replication, Hoechst nuclear intensity, 48 h; Potency, µM (series often up to 46.1 µM), for inactives: at the highest dose activity, positive = re-replication, usual class: activators; also: % of control where 0% means no effect; nearly all actives have a fitted effect of over 50% in size
SW480 rereplic = A quantitative high throughput screen for small molecules that induce DNA re-replication in SW480 colon adenocarcinoma cells; AID 624297, 2012; Potency, µM (doses to about 46.1 µM), for the others: top-dose re-replication activation, usual class: activators; 340,000 tested, 1.8% active; SW480 DNA re-replication, Hoechst DNA content imaging, 48 h; also: % of control where 0% means no effect; nearly all actives have a fitted effect of over 55% in size
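Treated cells incubate 48 hr (37 C, 5% CO2), are stained 40 min with Hoechst, and nuclear fluorescence is enumerated; a rise in nuclei with high DNA signal marks re-replication.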
KB-3-1 cytotox = qHTS assay for MDR1-selective chemotherapeutics: Primary screen using the parental adenocarcinoma cell KB-3-1 | Potency, µM (titrated, usually from 46.1 µM), actives largely listed as cytotoxic | KB-3-1 viability, CellTiter-Glo ATP luminescence, 72 h | 400,000 tested, 1.4% active | AID 1347075, 2019; also: % is scaled to controls: 0 for no effect and ±100 for the full control effect; nearly all actives have a fitted effect of over 60% in size
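Cells are dispensed, compounds pinned in, plates held at 37 °C for 72 h, then CellTiter-Glo is added and luminescence read after 10 minutes. Cell line: parental KB-3-1 in phenol-red-free DMEM, 10% FBS.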
The depositor's hits bear a star; [ ] = another dose, or the depositor's remark. Unless noted, calls follow the shape of the dose curve; as a rule, active = well fitted curve in the direction sought with a large enough effect; inconclusive = small, poorly fitted or top-dose-only effect, or another doubt; inactive = no such curve, though single readings can be large; an effect the other way counts as inactive or inconclusive. Potency is read from the fitted curve at half-maximal effect.

Screening CC(=O)c1cccc(NC(=O)C2Cc3c(-c4ccc(Cl)cc4)ccnc3O2)c1 (configuration not stated) returned KB-V1 cytotox inactive, PINK1 expr mod 4% and KB-3-1 cytotox inactive.
CC(=O)c1sc(-c2ccc(Cl)cc2)nc1C was read as KB-V1 cytotox inconclusive, PINK1 expr mod -1%, MCF10A rereplic 0%, SW480 rereplic -7% and KB-3-1 cytotox inactive.
Screening O=C(C1=C[C@@H](C2CCCCC2)C[C@@H](OCc2ccc(CO)cc2)O1)N1CCOCC1 returned KB-V1 cytotox inactive, PINK1 expr mod 0%, MCF10A rereplic 6%, SW480 rereplic 0.18µM* and KB-3-1 cytotox inactive.
`CCOC(=O)c1c(NC(=O)c2ccccc2N(C)S(=O)(=O)c2ccccc2)sc2c1CCCC2` gave KB-V1 cytotox 5.8µM*, PINK1 expr mod 7%, MCF10A rereplic inconclusive, SW480 rereplic 5.2µM* and KB-3-1 cytotox 2.9µM*.
For Cc1ccc(S(=O)(=O)Oc2ccccc2/C=N/O)cc1 the results were KB-V1 cytotox inactive, PINK1 expr mod 6%, MCF10A rereplic 1%, SW480 rereplic 0% and KB-3-1 cytotox inactive.
For CCN1CCN(C2=C(NS(=O)(=O)c3ccccc3)C(=O)c3ccccc3C2=O)CC1 the results were KB-V1 cytotox inconclusive, PINK1 expr mod 1%, MCF10A rereplic inconclusive, SW480 rereplic 18µM* and KB-3-1 cytotox inconclusive.
Screening Cc1ccccc1C(=O)Nc1cccc(C(=O)OCc2cc(=O)n3c4c(sc3n2)CCCC4)c1 returned PINK1 expr mod 1%.
Oc1cccc(C(Nc2nccs2)c2ccc3cccnc3c2O)c1 (configuration not stated) was read as KB-V1 cytotox inconclusive, PINK1 expr mod -1%, MCF10A rereplic 12µM*, SW480 rereplic inconclusive and KB-3-1 cytotox 3.3µM*.
Cc1cc(C)c(NC(=O)CN(C)C(=O)C2CC(=O)N(c3cccc4ccccc34)C2)c(C)c1 (configuration not stated) was read as KB-V1 cytotox inactive, PINK1 expr mod 0%, MCF10A rereplic 28%, SW480 rereplic -15% and KB-3-1 cytotox inactive.
`CCOc1ccc(OCC)c(NC(=O)C2CCCN(C(=O)c3ccc(Cl)cc3)C2)c1` (configuration not stated) gave KB-V1 cytotox 7.3µM*, PINK1 expr mod -2%, MCF10A rereplic 5%, SW480 rereplic -1% and KB-3-1 cytotox inactive.
COc1ccc(N(CC(=O)Nc2ccc3c(c2)OCCO3)S(=O)(=O)c2c(C)noc2C)cc1 was read as KB-V1 cytotox 2.9µM*, PINK1 expr mod 7%, MCF10A rereplic inconclusive, SW480 rereplic 18% and KB-3-1 cytotox inconclusive.
Screening Cc1c(/C=N/NC(=O)c2ccccc2O)c2ccccn2c1C(=O)c1ccc(F)cc1 returned KB-V1 cytotox inconclusive, PINK1 expr mod 28µM*, MCF10A rereplic 6.5µM*, SW480 rereplic 20% and KB-3-1 cytotox inconclusive.
`CN(C)c1ccc(C(C(=O)NC2CCCCC2)N(Cc2ccco2)C(=O)c2snc(C(N)=O)c2N)cc1` (configuration not stated) gave KB-V1 cytotox 21µM*, PINK1 expr mod -2%, MCF10A rereplic 9%, SW480 rereplic 11% and KB-3-1 cytotox inconclusive.
`O=C(c1ccc2ncsc2c1)N1CCCC(C(F)(F)F)C1` (configuration not stated) gave KB-V1 cytotox inactive, PINK1 expr mod -3%, MCF10A rereplic -21%, SW480 rereplic inconclusive and KB-3-1 cytotox inactive.
`CCOc1ccc(NC(=O)CCN2CCN(c3ccccc3F)CC2)cc1` gave KB-V1 cytotox inconclusive, PINK1 expr mod 11%[38.3 µM], MCF10A rereplic inconclusive, SW480 rereplic 18µM* and KB-3-1 cytotox inconclusive.
Cc1ccc(OCCCCn2nnc3sc4c(c3c2=O)CCC(C)C4)cc1 (configuration not stated) was read as KB-V1 cytotox inactive, PINK1 expr mod 1% and KB-3-1 cytotox inactive.
Screening NC(C(=O)O)[C@@H]1CC(Cl)=NO1 (some centres not stated) returned MCF10A rereplic 10% and SW480 rereplic -3%.
